Laboratory results published in the OligoGym collection.

target: FNBP1L; assay: pooled miR-30 sensor sort-seq; sequence = guide strand; conditions: shRNA
Note: reference of the scale not given here.

Row | Sequence | sensor-assay potency score (higher = more potent)
1 | TGACTTTTGACAATAGTCCTTT | -0.217
2 | TAATGTAGAGAACTTCACCTTC | -0.0833
3 | TTTCTCTAGAGTTACATCTATG | -0.933
4 | TTGTCTAAGCTGTCGAACTGAT | -0.84
5 | TAAGCTGTCGAACTGATCCCAC | 0.0926
6 | TTGTAGTTGCTTGTAAATCTGA | -0.235
7 | TAACTTTGCGTTCTGAGTCAGC | -0.716
8 | TTCTGCTACAACTTCTCGCTGT | 0.673
9 | TAATTCACCATACACTCTGTGC | -0.622
10 | TTCATCATCAAACTCATTGTGG | 0.113

target: FNBP1; assay: as above; conditions: shRNA

Row | Sequence | sensor-assay potency score (higher = more potent)
11 | TAAGCTTCTATTACCAGCTGTG | 0.175
12 | TAACTCATCGACTTTCTGCTGC | 0.71
13 | TTTATAAGCTTCTATTACCAGC | -0.679
14 | TTTACTAGATTCAAGCTGCTTC | 0.524
15 | TTTGGTGACGTATTTGAGCTTG | 0.00299
16 | ATCTCTTTGATCCATCTCCTTC | -0.792
17 | TATACTTGTATTCTTCTTCCTC | 0.713
18 | TTTCTGGGTCTCTACTCGCAGT | -1.12
19 | TTTATTTAACTCATCGACTTTC | -0.243
20 | TAGAATTAGTGCAACACACATA | -0.218

target: FNDC5; assay: as above; conditions: shRNA

Row | Sequence | sensor-assay potency score (higher = more potent)
21 | TTGAAGAGCACAGGCTCGCTGG | -0.67
22 | TTGAGAGCTCTTGTAGACCGGA | 0.301
23 | TACCTCATCTTTGTTCTTGGAG | 0.567
24 | TTATTGGGTTCATTGTCCTTGA | -0.801
25 | TTTTTCCTTGTTGTTATTGGGT | -0.666
26 | TTCCTAAATAAATTGGACCAGT | -0.788
27 | TTGTCCAAGCTAGCATTTCTGA | -1.26
28 | TTTTCCTTGTTGTTATTGGGTT | -0.634
29 | TTGGTCTGAAAGACACAGCTTG | -0.175
30 | TTGTAGTGCAGCCTCCTTCATC | -0.884
31 | TAGCCAGAGCTGCTCTTCCTGT | -1.11
32 | TTGATGATGTCATACTGGCGGC | -0.843

target: FNTB; assay: as above; conditions: shRNA

Row | Sequence | sensor-assay potency score (higher = more potent)
33 | TAAACCTTGTCTGACTGGGGAG | -0.535
34 | TTGACTGCTGCATATGTGGGTG | -0.313
35 | TTTCAGATAATGGAAGTGCTTC | -0.367
36 | TCATGCAACATGGCTCCGCTGC | -1.29
37 | TCCTCCTTCAAATCGCATCTGC | -0.214
38 | TCTGTAGCCACTATCTGGGGGA | 0.162
39 | TTCTGTAGAAAGTATGTAGTGG | 0.598
40 | TACTGAAGAAGCTTCTCTCTGT | 0.515
